About 2,000 (36%) of roughly 5,500 compounds were called active. Inconclusive results (about 18%) are left out. This is one part of the list. A number with no mark means an inactive call. Cut-off read from the data, not from the text of the source: active = normalized growth mostly below about 0.91 (no sharp cut-off); inconclusive = no clear call, values can overlap the other calls; inactive = mostly above about 0.92.
Assay: chemical genetic growth profiling, strain panel (AID 1159580);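 note: tested at 20 µM; growth read once vehicle control cultures reached saturation at 30 °C; 1 = growth at the plate median or of vehicle wells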
Conditions: growth OD
[1] = S. cerevisiae deletion strains, locus YDL101C, strain DUN1, stronger effect = lower value
[2] = S. cerevisiae deletion strains, locus YHR030C, strain SLT2, stronger effect = lower value
[3] = S. cerevisiae deletion strains, locus YAL013W, strain DEP1, stronger effect = lower value
[4] = S. cerevisiae deletion strains, locus YBR229C, strain ROT2, stronger effect = lower value
[5] = S. cerevisiae deletion strains, locus YCL061C, strain MRC1, stronger effect = lower value
[6] = S. cerevisiae deletion strains, locus YDL134C, strain PPH21, stronger effect = lower value
[7] = S. cerevisiae deletion strains, locus YDR150W, strain NUM1, stronger effect = lower value
[8] = S. cerevisiae deletion strains, locus YEL061C, strain CIN8, stronger effect = lower value
[9] = S. cerevisiae deletion strains, locus YGR078C, strain PAC10, stronger effect = lower value
[10] = S. cerevisiae deletion strains, locus YHR087W, strain rtc3, stronger effect = lower value
[11] = S. cerevisiae deletion strains, locus YJL187C, strain SWE1, stronger effect = lower value
[12] = S. cerevisiae deletion strains, locus YJR043C, strain POL32, stronger effect = lower value
[13] = S. cerevisiae deletion strains, locus YJR075W, strain HOC1, stronger effect = lower value
[14] = S. cerevisiae deletion strains, locus YLR039C, strain RIC1, stronger effect = lower value
[15] = S. cerevisiae deletion strains, locus YLR058C, strain SHM2 (second series), stronger effect = lower value
[16] = S. cerevisiae deletion strains, locus YLR085C, strain ARP6, stronger effect = lower value
[17] = S. cerevisiae deletion strains, locus YLR262C, strain YPT6, stronger effect = lower value
[18] = S. cerevisiae deletion strains, locus YML094W, strain GIM5, stronger effect = lower value
[19] = S. cerevisiae deletion strains, locus YMR219W, strain ESC1, stronger effect = lower value
[20] = S. cerevisiae deletion strains, locus YMR307W, strain GAS1, stronger effect = lower value
[21] = S. cerevisiae deletion strains, locus YNL153C, strain GIM3, stronger effect = lower value
[22] = S. cerevisiae deletion strains, locus YNL298W, strain CLA4 (second series), stronger effect = lower value
[23] = S. cerevisiae deletion strains, locus YNL322C, strain KRE1, stronger effect = lower value
[24] = S. cerevisiae deletion strains, locus YNR030W, strain Alg12, stronger effect = lower value
[25] = S. cerevisiae deletion strains, locus YPL055C, strain LGE1, stronger effect = lower value
[26] = S. cerevisiae deletion strains, locus YPL241C, strain CIN2, stronger effect = lower value
[27] = S. cerevisiae deletion strains, locus YPR135W, strain CTF4, stronger effect = lower value
[28] = S. cerevisiae deletion strains, locus YGR229C, strain SMI1, stronger effect = lower value

Work on `COCCOc1ccccc1NC(=S)SCCSC(=S)Nc1ccccc1OCCOC` yielded a normalized growth (S. cerevisiae deletion strains, locus YAR019C, strain CDC15, stronger effect = lower value) of 0.988, a normalized growth (S. cerevisiae deletion strains, locus YBL105C, strain PKC1, stronger effect = lower value) of 0.978 and a normalized growth (S. cerevisiae deletion strains, locus YBR135W, strain CKS1, stronger effect = lower value) of 0.978. For the same compound, the normalized growth (S. cerevisiae deletion strains, locus YBR136W, strain MEC1, stronger effect = lower value) was 0.977, the normalized growth (S. cerevisiae deletion strains, locus YBR160W, strain CDC28, stronger effect = lower value) was 0.979 and the normalized growth (S. cerevisiae deletion strains, locus YDL017W, strain CDC7, stronger effect = lower value) was 0.98. It also gave a normalized growth (S. cerevisiae deletion strains, locus YDL028C, strain MPS1, stronger effect = lower value) of 0.98, a normalized growth [1] of 0.973 and a normalized growth (S. cerevisiae deletion strains, locus YDL108W, strain KIN28, stronger effect = lower value) of 0.97. It also gave a normalized growth (S. cerevisiae deletion strains, locus YDL132W, strain cdc53, stronger effect = lower value) of 0.976, a normalized growth (S. cerevisiae deletion strains, locus YDL214C, strain PRR2, stronger effect = lower value) of 0.911 and a normalized growth (S. cerevisiae deletion strains, locus YDR052C, strain DBF4, stronger effect = lower value) of 0.981. It also gave a normalized growth (S. cerevisiae deletion strains, locus YDR054C, strain cdc34, stronger effect = lower value) of 0.976, a normalized growth (S. cerevisiae deletion strains, locus YDR226W, strain ADK1, stronger effect = lower value) of 0.969 and a normalized growth (S. cerevisiae deletion strains, locus YDR477W, strain SNF1, stronger effect = lower value) of 0.955. It also gave a normalized growth (S. cerevisiae deletion strains, locus YER123W, strain YCK3, stronger effect = lower value) of 0.883, a normalized growth (S. cerevisiae deletion strains, locus YER133W, strain GLC7, stronger effect = lower value) of 0.938 and a normalized growth (S. cerevisiae deletion strains, locus YFL009W, strain cdc4, stronger effect = lower value) of 0.976. For the same compound, the normalized growth (S. cerevisiae deletion strains, locus YFL029C, strain CAK1, stronger effect = lower value) was 0.981, the normalized growth (S. cerevisiae deletion strains, locus YFR003C, strain YPI1, stronger effect = lower value) was 0.977 and the normalized growth (S. cerevisiae deletion strains, locus YFR019W, strain FAB1, stronger effect = lower value) was 0.945. The normalized growth (S. cerevisiae deletion strains, locus YFR028C, strain CDC14, stronger effect = lower value) was 0.988, the normalized growth (S. cerevisiae deletion strains, locus YGR040W, strain KSS1, stronger effect = lower value) was 0.938 and the normalized growth (S. cerevisiae deletion strains, locus YGR052W, strain FMP48, stronger effect = lower value) was 1. The normalized growth (S. cerevisiae deletion strains, locus YGR092W, strain DBF2, stronger effect = lower value) was 0.933, the normalized growth [2] was 1.15 and the normalized growth (S. cerevisiae deletion strains, locus YHR079C, strain IRE1, stronger effect = lower value) was 1.03. It also gave a normalized growth (S. cerevisiae deletion strains, locus YHR082C, strain KSP1, stronger effect = lower value) of 1.01, a normalized growth (S. cerevisiae deletion strains, locus YHR205W, strain SCH9, stronger effect = lower value) of 0.936 and a normalized growth (S. cerevisiae deletion strains, locus YIL147C, strain SLN1, stronger effect = lower value) of 0.97. For the same compound, the normalized growth (S. cerevisiae deletion strains, locus YJL095W, strain BCK1, stronger effect = lower value) was 1.03, the normalized growth (S. cerevisiae deletion strains, locus YJL128C, strain PBS2, stronger effect = lower value) was 0.941 and the normalized growth (S. cerevisiae deletion strains, locus YJL157C, strain FAR1, stronger effect = lower value) was 0.924. The normalized growth (S. cerevisiae deletion strains, locus YJR016C, strain ILV3, stronger effect = lower value) was 0.987, the normalized growth (S. cerevisiae deletion strains, locus YJR066W, strain TOR1 (second series), stronger effect = lower value) was 0.899 and the normalized growth (S. cerevisiae deletion strains, locus YJR066W, strain TOR1, stronger effect = lower value) was 1.03. For the same compound, the normalized growth (S. cerevisiae deletion strains, locus YKL048C, strain ELM1, stronger effect = lower value) was 0.944, the normalized growth (S. cerevisiae deletion strains, locus YKL067W, strain YNK1, stronger effect = lower value) was 0.937 and the normalized growth (S. cerevisiae deletion strains, locus YKL101W, strain HSL1, stronger effect = lower value) was 0.931. It also gave a normalized growth (S. cerevisiae deletion strains, locus YKL193C, strain SDS22, stronger effect = lower value) of 0.985, a normalized growth (S. cerevisiae deletion strains, locus YKL203C, strain TOR2, stronger effect = lower value) of 1.02 and a normalized growth (S. cerevisiae deletion strains, locus YLR113W, strain HOG1, stronger effect = lower value) of 0.931. For the same compound, the normalized growth (S. cerevisiae deletion strains, locus YLR133W, strain CKI1, stronger effect = lower value) was 0.947, the normalized growth (S. cerevisiae deletion strains, locus YLR403W, strain SFP1, stronger effect = lower value) was 0.944 and the normalized growth (S. cerevisiae deletion strains, locus YML070W, strain DAK1, stronger effect = lower value) was 0.902. It also gave a normalized growth (S. cerevisiae deletion strains, locus YMR001C, strain CDC5, stronger effect = lower value) of 0.981, a normalized growth (S. cerevisiae deletion strains, locus YMR205C, strain PFK2 (second series), stronger effect = lower value) of 0.939 and a normalized growth (S. cerevisiae deletion strains, locus YMR277W, strain FCP1, stronger effect = lower value) of 0.984. It also gave a normalized growth (S. cerevisiae deletion strains, locus YNL006W, strain LST8, stronger effect = lower value) of 0.983, a normalized growth (S. cerevisiae deletion strains, locus YNL020C, strain ARK1, stronger effect = lower value) of 0.931 and a normalized growth (S. cerevisiae deletion strains, locus YNL161W, strain CBK1, stronger effect = lower value) of 0.984. It also gave a normalized growth (S. cerevisiae deletion strains, locus YNL183C, strain NPR1, stronger effect = lower value) of 1.01, a normalized growth (S. cerevisiae deletion strains, locus YNL207W, strain RIO2, stronger effect = lower value) of 0.993 and a normalized growth (S. cerevisiae deletion strains, locus YNL222W, strain SSU72, stronger effect = lower value) of 0.972. For the same compound, the normalized growth (S. cerevisiae deletion strains, locus YNL307C, strain MCK1 (second series), stronger effect = lower value) was 0.946, the normalized growth (S. cerevisiae deletion strains, locus YOL078W, strain AVO1, stronger effect = lower value) was 0.98 and the normalized growth (S. cerevisiae deletion strains, locus YOL136C, strain PFK27, stronger effect = lower value) was 0.918. It also gave a normalized growth (S. cerevisiae deletion strains, locus YOR061W, strain CKA2, stronger effect = lower value) of 0.92, a normalized growth (S. cerevisiae deletion strains, locus YOR119C, strain RIO1, stronger effect = lower value) of 0.991 and a normalized growth (S. cerevisiae deletion strains, locus YOR231W, strain MKK1, stronger effect = lower value) of 1. For the same compound, the normalized growth (S. cerevisiae deletion strains, locus YOR329C, strain SCD5, stronger effect = lower value) was 0.981, the normalized growth (S. cerevisiae deletion strains, locus YPL031C, strain PHO85, stronger effect = lower value) was 0.949 and the normalized growth (S. cerevisiae deletion strains, locus YPL153C, strain RAD53, stronger effect = lower value) was 0.928. It also gave a normalized growth (S. cerevisiae deletion strains, locus YPL204W, strain HRR25, stronger effect = lower value) of 0.945, a normalized growth (S. cerevisiae deletion strains, locus YPL209C, strain IPL1, stronger effect = lower value) of 0.978 and a normalized growth (S. cerevisiae deletion strains, locus YPL256C, strain CLN2, stronger effect = lower value) of 0.991. For the same compound, the normalized growth (S. cerevisiae deletion strains, locus YPR025C, strain CCL1, stronger effect = lower value) was 0.982, the normalized growth (S. cerevisiae deletion strains, locus YPR106W, strain ISR1, stronger effect = lower value) was 0.98 and the normalized growth (S. cerevisiae deletion strains, locus YPR111W, strain DBF20, stronger effect = lower value) was 0.977. It also gave a normalized growth (S. cerevisiae deletion strains, strain NNK1, stronger effect = lower value) of 0.981 and a normalized growth (S. cerevisiae deletion strains, strain TSCII, stronger effect = lower value) of 0.99.

`CCOC(=O)c1c(C)csc1N` gave a normalized growth [3] of 0.99, a normalized growth [4] of 0.999 and a normalized growth [5] of 0.996. For the same compound, the normalized growth [1] was 0.998, the normalized growth [6] was 1.01 and the normalized growth [7] was 1.01. The normalized growth [8] was 0.987, the normalized growth [9] was 0.983 and the normalized growth [2] was 0.98. It also gave a normalized growth [10] of 1.01, a normalized growth [11] of 1 and a normalized growth [12] of 1.01. For the same compound, the normalized growth [13] was 0.997, the normalized growth [14] was 1 and the normalized growth [15] was 1.01. For the same compound, the normalized growth [16] was 0.983, the normalized growth [17] was 1.02 and the normalized growth [18] was 0.984. It also gave a normalized growth [19] of 1.01, a normalized growth (S. cerevisiae deletion strains, locus YMR263W, strain SAP30, stronger effect = lower value) of 1.02 and a normalized growth [20] of 0.9. The normalized growth [21] was 1, the normalized growth [22] was 0.967 and the normalized growth [23] was 0.993. It also gave a normalized growth [24] of 0.984, a normalized growth [25] of 1.03 and a normalized growth [26] of 0.972. For the same compound, the normalized growth [27] was 1.02.

For `CCOC(=O)Nc1ccc(NCc2ccc(F)cc2)nc1N`, the normalized growth [3] was 1.02, the normalized growth (S. cerevisiae deletion strains, locus YAL040C, strain CLN3, stronger effect = lower value) was 1.01 and the normalized growth (S. cerevisiae deletion strains, locus YCL061C, strain MRC1 (second series), stronger effect = lower value) was 1. For the same compound, the normalized growth [7] was 0.991, the normalized growth (S. cerevisiae deletion strains, locus YDR363W, strain ESC2, stronger effect = lower value) was 1.02 and the normalized growth (S. cerevisiae deletion strains, locus YER002W, strain NOP16, stronger effect = lower value) was 1. For the same compound, the normalized growth [28] was 1.07, the normalized growth [13] was 1.01 and the normalized growth [20] was 0.994. It also gave a normalized growth (S. cerevisiae deletion strains, locus YNL128W, strain TEP1, stronger effect = lower value) of 0.993, a normalized growth (S. cerevisiae deletion strains, locus YNL175C, strain NOP13, stronger effect = lower value) of 1.01 and a normalized growth (S. cerevisiae deletion strains, locus YNL197C, strain WHI3, stronger effect = lower value) of 1.01. The normalized growth (S. cerevisiae deletion strains, locus YNL224C, strain SQS1, stronger effect = lower value) was 1.04, the normalized growth [23] was 1.01 and the normalized growth (S. cerevisiae deletion strains, locus YOR083W, strain WHI5 (second series), stronger effect = lower value) was 1.03. The normalized growth [25] was 1.02.

With `CCOC(=O)c1c(-c2ccc(F)cc2)csc1N` the normalized growth [3] was 0.879 (active), the normalized growth [4] was 0.905 (active) and the normalized growth [5] was 0.889 (active). The normalized growth [1] was 0.986, the normalized growth [6] was 0.887 (active) and the normalized growth [7] was 0.986. The normalized growth [8] was 0.746 (active), the normalized growth [9] was 0.93 and the normalized growth [28] was 0.928 (active). The normalized growth [2] was 0.175 (active), the normalized growth [10] was 0.858 (active) and the normalized growth [11] was 0.903 (active). The normalized growth [12] was 0.957, the normalized growth [13] was 0.86 (active) and the normalized growth [14] was 0.437 (active). The normalized growth [15] was 0.897 (active), the normalized growth [16] was 0.508 (active) and the normalized growth [17] was 0.438 (active). For the same compound, the normalized growth [18] was 0.798 (active), the normalized growth [19] was 0.93 (active) and the normalized growth [21] was 0.941. For the same compound, the normalized growth [22] was 0.782 (active), the normalized growth [23] was 0.95 and the normalized growth [24] was 0.842 (active). The normalized growth (S. cerevisiae deletion strains, locus YOL006C, strain TOP1, stronger effect = lower value) was 0.479 (active), the normalized growth [25] was 0.754 (active) and the normalized growth [26] was 0.807 (active). For the same compound, the normalized growth [27] was 0.435 (active) and the normalized growth (S. cerevisiae strains, strain wild type, stronger effect = lower value) was 0.82 (active).
